# Results reported in paper PMC7862700, “An all-to-all approach to the identification of sequence-specific readers for epigenetic DNA modifications on cytosine”.
# Columns and labels:
# Test in all cases: DAPPL (digital affinity profiling via proximity ligation, sequencing); 10 mM Tris-HCl pH 7.5, 50 mM NaCl, 1 mM DTT, 4% glycerol, room temperature, 30 min; GST-TFs on glutathione beads, 16-mer random dsDNA library, 0.1% formaldehyde crosslink after washing; high values mean tight binding
# FLI1 = biological target: T1, FLI1 (Homo sapiens, UniProt Q01543 1-452); conditions: protein: recombinant; tags: N-terminal GST; dsDNA, one strand shown
# T1 sequence: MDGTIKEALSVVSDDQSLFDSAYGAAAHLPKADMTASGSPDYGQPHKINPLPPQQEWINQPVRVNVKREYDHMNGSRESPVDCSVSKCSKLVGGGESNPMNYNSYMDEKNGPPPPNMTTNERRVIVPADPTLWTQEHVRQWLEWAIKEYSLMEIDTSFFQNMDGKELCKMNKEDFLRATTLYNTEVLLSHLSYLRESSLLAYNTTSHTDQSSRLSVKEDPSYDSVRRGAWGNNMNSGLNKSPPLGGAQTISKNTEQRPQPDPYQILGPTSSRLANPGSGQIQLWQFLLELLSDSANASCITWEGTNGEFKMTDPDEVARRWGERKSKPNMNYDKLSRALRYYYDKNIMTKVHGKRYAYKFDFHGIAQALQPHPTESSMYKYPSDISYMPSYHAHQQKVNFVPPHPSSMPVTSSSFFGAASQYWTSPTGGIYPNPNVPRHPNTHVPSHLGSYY
# Outline: (§1)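 Pools of DNA-barcoded human transcription factors, expressed in yeast as GST fusions on glutathione beads and combined with a tag-only sample, were incubated with 200 nmole of a 16-mer random double-stranded DNA library. Incubation took 30 min at room temperature in Tris/NaCl/DTT/glycerol buffer and was followed by washing, 0.1% formaldehyde crosslinking, proximity ligation (BsaI/T4 ligase, 1 h, 37 °C), PCR amplification and sequencing on an Illumina NextSeq500. Binding signal is the ratio of a hexamer's read frequency for a factor to its frequency for the tag-only sample.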
# ELK1 = biological target: T2, ELK1 (Homo sapiens, UniProt P19419 1-428); conditions: protein: recombinant; tags: N-terminal GST; dsDNA, one strand shown
# T2 sequence: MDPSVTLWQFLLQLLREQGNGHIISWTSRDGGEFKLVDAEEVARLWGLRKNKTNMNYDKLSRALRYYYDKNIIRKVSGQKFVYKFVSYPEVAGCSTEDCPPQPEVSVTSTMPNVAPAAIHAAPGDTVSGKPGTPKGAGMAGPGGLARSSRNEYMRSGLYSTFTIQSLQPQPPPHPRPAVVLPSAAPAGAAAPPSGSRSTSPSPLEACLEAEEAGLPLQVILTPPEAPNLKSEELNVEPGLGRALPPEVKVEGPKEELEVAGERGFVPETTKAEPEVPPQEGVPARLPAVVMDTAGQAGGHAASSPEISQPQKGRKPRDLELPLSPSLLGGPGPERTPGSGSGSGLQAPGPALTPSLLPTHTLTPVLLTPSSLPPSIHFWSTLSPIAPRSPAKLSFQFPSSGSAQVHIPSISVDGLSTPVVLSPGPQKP
# Outline: as §1
# GABPA = biological target: T3, GABPA (Homo sapiens, UniProt Q06546 1-454); conditions: protein: recombinant; tags: N-terminal GST; dsDNA, one strand shown
# T3 sequence: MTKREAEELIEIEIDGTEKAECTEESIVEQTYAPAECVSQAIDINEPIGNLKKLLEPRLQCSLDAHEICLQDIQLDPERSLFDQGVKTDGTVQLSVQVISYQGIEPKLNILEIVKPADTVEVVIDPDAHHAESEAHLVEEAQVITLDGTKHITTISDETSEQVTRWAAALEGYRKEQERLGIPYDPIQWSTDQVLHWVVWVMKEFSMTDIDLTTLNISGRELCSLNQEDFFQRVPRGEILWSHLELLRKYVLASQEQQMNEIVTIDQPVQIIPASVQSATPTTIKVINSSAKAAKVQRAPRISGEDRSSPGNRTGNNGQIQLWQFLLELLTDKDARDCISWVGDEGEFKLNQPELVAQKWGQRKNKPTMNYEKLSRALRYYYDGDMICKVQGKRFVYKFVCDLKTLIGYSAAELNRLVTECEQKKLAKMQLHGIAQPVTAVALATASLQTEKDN
# Outline: as §1
# ERG = biological target: T4, ERG (Homo sapiens, UniProt P11308 1-479); conditions: protein: recombinant; tags: N-terminal GST; dsDNA, one strand shown
# T4 sequence: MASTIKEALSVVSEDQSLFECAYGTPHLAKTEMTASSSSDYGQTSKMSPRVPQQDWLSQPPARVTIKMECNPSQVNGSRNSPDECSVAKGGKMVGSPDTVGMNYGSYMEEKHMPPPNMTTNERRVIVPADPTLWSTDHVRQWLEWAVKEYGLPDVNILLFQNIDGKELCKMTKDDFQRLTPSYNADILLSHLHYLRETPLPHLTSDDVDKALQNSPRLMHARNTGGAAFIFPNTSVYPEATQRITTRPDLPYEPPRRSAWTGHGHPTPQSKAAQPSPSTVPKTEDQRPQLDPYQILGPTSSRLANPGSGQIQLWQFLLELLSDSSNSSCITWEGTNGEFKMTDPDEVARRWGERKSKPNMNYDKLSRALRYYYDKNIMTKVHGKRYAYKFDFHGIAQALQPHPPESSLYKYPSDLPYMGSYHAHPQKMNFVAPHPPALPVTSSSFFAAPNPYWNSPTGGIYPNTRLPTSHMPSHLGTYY
# Outline: as §1
# ELF1 = ELF1 (Homo sapiens, UniProt P32519 1-619); conditions: protein: recombinant; tags: N-terminal GST; dsDNA, one strand shown
# Sequence of ELF1 (P32519 whole entry): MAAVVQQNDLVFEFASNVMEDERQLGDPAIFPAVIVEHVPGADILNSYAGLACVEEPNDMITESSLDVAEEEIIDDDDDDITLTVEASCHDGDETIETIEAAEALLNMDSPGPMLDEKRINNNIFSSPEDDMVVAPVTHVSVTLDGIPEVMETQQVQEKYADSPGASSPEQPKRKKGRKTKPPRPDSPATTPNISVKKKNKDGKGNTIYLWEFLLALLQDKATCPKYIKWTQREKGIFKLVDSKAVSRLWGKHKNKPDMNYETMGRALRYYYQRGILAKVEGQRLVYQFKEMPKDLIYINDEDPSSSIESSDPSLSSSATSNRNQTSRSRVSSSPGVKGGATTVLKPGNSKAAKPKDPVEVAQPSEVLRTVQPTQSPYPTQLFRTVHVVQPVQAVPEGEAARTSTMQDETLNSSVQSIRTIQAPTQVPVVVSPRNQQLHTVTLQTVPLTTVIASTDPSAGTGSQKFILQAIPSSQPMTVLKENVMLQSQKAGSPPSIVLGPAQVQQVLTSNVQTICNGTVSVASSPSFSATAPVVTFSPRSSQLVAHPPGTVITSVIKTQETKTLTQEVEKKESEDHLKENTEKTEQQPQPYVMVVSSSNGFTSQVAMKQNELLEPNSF
# Outline: as §1
# EHF = biological target: T5, EHF (Homo sapiens, UniProt Q9NZC4 1-300); conditions: protein: recombinant; tags: N-terminal GST; dsDNA, one strand shown
# T5 sequence: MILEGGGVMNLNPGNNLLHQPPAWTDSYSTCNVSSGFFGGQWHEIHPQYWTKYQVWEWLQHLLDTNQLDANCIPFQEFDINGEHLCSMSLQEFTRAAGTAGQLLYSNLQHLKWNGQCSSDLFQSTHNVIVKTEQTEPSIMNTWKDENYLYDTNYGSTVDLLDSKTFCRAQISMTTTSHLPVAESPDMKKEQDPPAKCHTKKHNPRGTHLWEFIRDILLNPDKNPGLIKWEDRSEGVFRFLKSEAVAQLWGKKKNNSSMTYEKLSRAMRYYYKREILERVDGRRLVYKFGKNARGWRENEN
# Outline: as §1
# SPI1 = SPI1 (Homo sapiens, UniProt P17947 1-270); conditions: protein: recombinant; tags: N-terminal GST; dsDNA, one strand shown
# Outline: as §1
# SPIB = SPIB (Homo sapiens, UniProt Q01892 1-262); conditions: protein: recombinant; tags: N-terminal GST; dsDNA, one strand shown
# Sequence of SPIB (Q01892 whole entry): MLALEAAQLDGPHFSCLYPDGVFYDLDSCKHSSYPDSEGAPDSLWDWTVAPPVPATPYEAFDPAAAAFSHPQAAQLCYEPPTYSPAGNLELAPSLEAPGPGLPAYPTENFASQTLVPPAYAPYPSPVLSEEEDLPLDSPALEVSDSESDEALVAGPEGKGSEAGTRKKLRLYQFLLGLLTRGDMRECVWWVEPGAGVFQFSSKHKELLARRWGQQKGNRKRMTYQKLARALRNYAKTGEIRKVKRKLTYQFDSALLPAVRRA
# Outline: as §1
# ELK3 = biological target: T6, ELK3 (Homo sapiens, UniProt P41970 1-407); conditions: protein: recombinant; tags: N-terminal GST; dsDNA, one strand shown
# T6 sequence: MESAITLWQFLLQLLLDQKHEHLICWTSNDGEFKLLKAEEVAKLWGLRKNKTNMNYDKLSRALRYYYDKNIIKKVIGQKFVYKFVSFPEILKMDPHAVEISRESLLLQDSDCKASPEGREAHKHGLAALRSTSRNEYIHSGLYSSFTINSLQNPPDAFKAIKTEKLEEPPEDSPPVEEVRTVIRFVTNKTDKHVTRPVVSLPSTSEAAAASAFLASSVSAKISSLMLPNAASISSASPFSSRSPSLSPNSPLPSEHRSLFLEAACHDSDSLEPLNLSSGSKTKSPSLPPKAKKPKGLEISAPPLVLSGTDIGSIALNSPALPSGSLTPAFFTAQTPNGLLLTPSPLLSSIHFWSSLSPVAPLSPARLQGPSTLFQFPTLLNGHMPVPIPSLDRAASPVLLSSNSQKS
# Outline: as §1
# FEV = biological target: T7, FEV (Homo sapiens, UniProt Q99581 1-238); conditions: protein: recombinant; tags: N-terminal GST; dsDNA, one strand shown
# T7 sequence: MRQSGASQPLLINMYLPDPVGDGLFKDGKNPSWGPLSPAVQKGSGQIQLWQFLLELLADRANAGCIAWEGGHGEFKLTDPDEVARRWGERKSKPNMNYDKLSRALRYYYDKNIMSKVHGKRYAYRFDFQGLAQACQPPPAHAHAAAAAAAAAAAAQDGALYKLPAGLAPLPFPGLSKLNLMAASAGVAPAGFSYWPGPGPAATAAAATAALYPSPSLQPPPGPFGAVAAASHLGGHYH
# Outline: as §1
# ETV5 = ETV5 (Homo sapiens, UniProt P41161 1-510); conditions: protein: recombinant; tags: N-terminal GST; dsDNA, one strand shown
# Sequence of ETV5 (P41161 whole entry): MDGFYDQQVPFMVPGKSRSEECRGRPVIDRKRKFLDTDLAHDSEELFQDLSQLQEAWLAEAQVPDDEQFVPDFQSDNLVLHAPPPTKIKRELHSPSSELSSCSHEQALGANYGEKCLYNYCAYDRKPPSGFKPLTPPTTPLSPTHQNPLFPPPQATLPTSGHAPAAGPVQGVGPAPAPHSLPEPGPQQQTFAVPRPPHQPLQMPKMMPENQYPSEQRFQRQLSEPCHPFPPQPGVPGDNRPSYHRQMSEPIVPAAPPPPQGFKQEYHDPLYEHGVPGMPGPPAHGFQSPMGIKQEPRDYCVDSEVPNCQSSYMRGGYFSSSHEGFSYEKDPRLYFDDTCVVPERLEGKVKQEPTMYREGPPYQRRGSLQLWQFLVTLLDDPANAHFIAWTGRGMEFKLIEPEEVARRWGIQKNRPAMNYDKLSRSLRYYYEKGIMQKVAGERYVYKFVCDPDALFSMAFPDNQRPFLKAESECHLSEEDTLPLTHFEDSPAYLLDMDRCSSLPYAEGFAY
# Outline: as §1
# HSF1 = HSF1 (Homo sapiens, UniProt Q00613 1-529); conditions: protein: recombinant; tags: N-terminal GST; chain copies: 3; dsDNA, one strand shown
# Sequence of HSF1 (Q00613 whole entry): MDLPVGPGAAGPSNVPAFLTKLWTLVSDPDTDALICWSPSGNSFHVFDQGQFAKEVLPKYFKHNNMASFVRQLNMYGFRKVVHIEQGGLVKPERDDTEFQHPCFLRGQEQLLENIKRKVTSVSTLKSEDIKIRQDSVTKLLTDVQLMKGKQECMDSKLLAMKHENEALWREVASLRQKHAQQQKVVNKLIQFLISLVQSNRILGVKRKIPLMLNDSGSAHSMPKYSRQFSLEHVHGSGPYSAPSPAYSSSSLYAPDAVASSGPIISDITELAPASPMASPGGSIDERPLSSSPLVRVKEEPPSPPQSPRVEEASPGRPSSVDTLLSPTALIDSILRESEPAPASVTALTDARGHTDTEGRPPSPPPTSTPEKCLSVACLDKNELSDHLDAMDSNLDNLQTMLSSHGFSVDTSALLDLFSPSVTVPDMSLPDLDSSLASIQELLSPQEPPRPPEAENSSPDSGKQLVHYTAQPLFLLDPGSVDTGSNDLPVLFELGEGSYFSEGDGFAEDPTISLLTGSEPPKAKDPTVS
# Outline: as §1
# SPIC = biological target: T8, SPIC (Homo sapiens, UniProt Q8N5J4 1-248); conditions: protein: recombinant; tags: N-terminal GST; dsDNA, one strand shown
# T8 sequence: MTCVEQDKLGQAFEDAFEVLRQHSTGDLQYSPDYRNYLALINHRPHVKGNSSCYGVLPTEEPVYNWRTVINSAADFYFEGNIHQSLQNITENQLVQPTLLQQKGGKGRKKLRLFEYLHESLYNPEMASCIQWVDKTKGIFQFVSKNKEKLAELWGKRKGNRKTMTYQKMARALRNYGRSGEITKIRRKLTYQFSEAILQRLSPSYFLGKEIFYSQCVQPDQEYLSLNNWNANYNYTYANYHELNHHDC
# Outline: as §1
# ELF4 = ELF4 (Homo sapiens, UniProt Q99607 1-663); conditions: protein: recombinant; tags: N-terminal GST; dsDNA, one strand shown
# Sequence of ELF4 (Q99607 whole entry): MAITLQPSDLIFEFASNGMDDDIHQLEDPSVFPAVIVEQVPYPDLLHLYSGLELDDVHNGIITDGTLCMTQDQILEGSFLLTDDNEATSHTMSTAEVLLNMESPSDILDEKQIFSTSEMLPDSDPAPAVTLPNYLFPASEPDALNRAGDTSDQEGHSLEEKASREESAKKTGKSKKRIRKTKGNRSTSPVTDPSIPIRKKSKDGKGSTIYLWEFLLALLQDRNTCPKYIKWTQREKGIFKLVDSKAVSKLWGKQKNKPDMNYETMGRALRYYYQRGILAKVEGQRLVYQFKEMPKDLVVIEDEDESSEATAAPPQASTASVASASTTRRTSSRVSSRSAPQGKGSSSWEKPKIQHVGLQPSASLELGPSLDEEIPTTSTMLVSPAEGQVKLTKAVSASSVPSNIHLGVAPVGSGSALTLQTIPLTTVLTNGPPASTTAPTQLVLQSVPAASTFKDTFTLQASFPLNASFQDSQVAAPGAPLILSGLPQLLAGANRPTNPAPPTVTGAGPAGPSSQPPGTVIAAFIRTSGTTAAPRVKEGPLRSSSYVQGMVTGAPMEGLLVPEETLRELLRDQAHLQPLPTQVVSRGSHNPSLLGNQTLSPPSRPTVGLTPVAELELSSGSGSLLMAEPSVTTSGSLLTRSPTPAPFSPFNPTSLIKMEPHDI
# Outline: as §1
# ELK4 = biological target: T9, ELK4 (Homo sapiens, UniProt P28324-2 1-405); conditions: protein: recombinant; tags: N-terminal GST; dsDNA, one strand shown
# T9 sequence: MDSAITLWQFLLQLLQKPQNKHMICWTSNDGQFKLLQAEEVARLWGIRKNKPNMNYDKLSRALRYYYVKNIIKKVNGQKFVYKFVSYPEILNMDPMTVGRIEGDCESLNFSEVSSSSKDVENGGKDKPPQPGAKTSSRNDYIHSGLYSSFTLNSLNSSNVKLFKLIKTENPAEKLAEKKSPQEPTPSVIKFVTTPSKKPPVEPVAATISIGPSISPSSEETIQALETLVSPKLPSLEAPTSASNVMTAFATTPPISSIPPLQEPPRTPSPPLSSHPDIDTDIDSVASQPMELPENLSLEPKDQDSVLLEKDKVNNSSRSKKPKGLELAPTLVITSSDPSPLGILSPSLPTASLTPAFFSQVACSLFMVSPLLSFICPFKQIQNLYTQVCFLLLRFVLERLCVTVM
# Outline: as §1
# ETV2 = biological target: T10, ETV2 (Homo sapiens, UniProt O00321 1-342); conditions: protein: recombinant; tags: N-terminal GST; dsDNA, one strand shown
# T10 sequence: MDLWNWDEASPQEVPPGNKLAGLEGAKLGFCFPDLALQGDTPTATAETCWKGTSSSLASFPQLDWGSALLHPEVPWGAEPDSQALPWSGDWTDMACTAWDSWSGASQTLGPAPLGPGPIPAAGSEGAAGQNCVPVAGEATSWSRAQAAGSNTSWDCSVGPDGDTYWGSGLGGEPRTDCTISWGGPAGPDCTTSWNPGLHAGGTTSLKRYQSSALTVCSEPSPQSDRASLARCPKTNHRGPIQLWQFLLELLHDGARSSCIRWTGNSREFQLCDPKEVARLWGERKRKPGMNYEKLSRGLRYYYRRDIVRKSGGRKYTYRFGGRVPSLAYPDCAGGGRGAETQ
# Outline: as §1
# ELF3 = biological target: T11, ELF3 (Homo sapiens, UniProt P78545 1-371); conditions: protein: recombinant; tags: N-terminal GST; dsDNA, one strand shown
# T11 sequence: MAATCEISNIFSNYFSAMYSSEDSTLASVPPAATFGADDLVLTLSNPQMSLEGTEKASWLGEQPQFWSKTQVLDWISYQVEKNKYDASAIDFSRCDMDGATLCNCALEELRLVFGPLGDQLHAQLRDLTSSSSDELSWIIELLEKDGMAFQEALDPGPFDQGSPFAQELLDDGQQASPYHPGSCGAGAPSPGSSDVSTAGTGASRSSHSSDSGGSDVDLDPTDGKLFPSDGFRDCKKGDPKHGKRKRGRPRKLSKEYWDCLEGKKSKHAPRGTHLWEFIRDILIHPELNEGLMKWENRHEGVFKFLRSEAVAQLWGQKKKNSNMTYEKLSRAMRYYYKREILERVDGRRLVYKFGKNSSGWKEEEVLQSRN
# Outline: as §1
# CRX = CRX (Homo sapiens, UniProt O43186 1-299); conditions: protein: recombinant; tags: N-terminal GST; dsDNA, one strand shown
# Sequence of CRX (O43186 whole entry): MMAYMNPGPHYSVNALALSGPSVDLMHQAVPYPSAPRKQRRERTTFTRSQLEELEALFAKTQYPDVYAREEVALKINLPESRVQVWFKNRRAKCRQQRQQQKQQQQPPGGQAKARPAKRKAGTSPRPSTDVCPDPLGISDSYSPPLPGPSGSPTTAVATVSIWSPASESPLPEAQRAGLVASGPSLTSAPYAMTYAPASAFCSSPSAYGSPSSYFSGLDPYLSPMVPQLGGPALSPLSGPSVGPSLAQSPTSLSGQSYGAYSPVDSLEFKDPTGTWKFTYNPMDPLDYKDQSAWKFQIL
# Outline: as §1
# ETV1 = ETV1 (Homo sapiens, UniProt P50549 1-477); conditions: protein: recombinant; tags: N-terminal GST; dsDNA, one strand shown
# Sequence of ETV1 (P50549 whole entry): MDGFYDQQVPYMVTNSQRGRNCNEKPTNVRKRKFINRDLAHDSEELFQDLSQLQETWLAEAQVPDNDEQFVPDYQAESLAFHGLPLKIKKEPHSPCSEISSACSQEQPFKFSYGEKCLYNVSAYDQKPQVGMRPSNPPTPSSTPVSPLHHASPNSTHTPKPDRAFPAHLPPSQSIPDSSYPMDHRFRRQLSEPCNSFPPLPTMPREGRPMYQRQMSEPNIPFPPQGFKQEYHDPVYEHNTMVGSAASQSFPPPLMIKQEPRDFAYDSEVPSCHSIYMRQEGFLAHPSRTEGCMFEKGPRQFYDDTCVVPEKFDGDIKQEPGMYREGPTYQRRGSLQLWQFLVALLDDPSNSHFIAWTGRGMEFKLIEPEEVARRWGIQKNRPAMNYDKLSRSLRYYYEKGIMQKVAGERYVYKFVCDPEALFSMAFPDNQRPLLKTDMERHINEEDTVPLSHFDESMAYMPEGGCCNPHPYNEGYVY
# Outline: as §1
sequence,measurement,setting,value
TTAGTT,binding signal,FLI1,"1.36 fold enrichment (6-mer frequency, TF over GST control)"
same,binding signal,ELK1,"1.38 fold enrichment (6-mer frequency, TF over GST control)"
same,binding signal,GABPA,"1.18 fold enrichment (6-mer frequency, TF over GST control)"
same,binding signal,ERG,"1.24 fold enrichment (6-mer frequency, TF over GST control)"
same,binding signal,ELF1,"1.31 fold enrichment (6-mer frequency, TF over GST control)"
same,binding signal,EHF,"1.3 fold enrichment (6-mer frequency, TF over GST control)"
same,binding signal,SPI1,"1.27 fold enrichment (6-mer frequency, TF over GST control)"
same,binding signal,SPIB,"1.31 fold enrichment (6-mer frequency, TF over GST control)"
same,binding signal,ELK3,"1.31 fold enrichment (6-mer frequency, TF over GST control)"
same,binding signal,FEV,"1.2 fold enrichment (6-mer frequency, TF over GST control)"
same,binding signal,ETV5,"1.25 fold enrichment (6-mer frequency, TF over GST control)"
same,binding signal,HSF1,"1.68 fold enrichment (6-mer frequency, TF over GST control)"
same,binding signal,SPIC,"1.28 fold enrichment (6-mer frequency, TF over GST control)"
same,binding signal,ELF4,"1.37 fold enrichment (6-mer frequency, TF over GST control)"
same,binding signal,ELK4,"1.32 fold enrichment (6-mer frequency, TF over GST control)"
same,binding signal,ETV2,"1.37 fold enrichment (6-mer frequency, TF over GST control)"
same,binding signal,ELF3,"1.25 fold enrichment (6-mer frequency, TF over GST control)"
same,binding signal,CRX,"2.25 fold enrichment (6-mer frequency, TF over GST control)"
same,binding signal,ETV1,"1.33 fold enrichment (6-mer frequency, TF over GST control)"
